This is a sample that favours compounds with a hit; in the whole collection about 2.7% have one here.
PAFAH1B3 FP inh = PAFAH1B3 enzyme inhibitors, primary screen, biochemical, fluorescence polarization, human; Platelet-activating factor acetylhydrolase IB subunit alpha1 (Homo sapiens), Q15102; recombinant PAFAH1B3, FP-rhodamine probe; inhibition, % at 3.39 µM; actives 0.28% (n = 340,000); AID 492972, 2010;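 active = inhibition above the screen-wide average of all tested compounds plus 3 SD, cut at about 25% in these data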
Target sequence (Q15102 whole entry, looked up): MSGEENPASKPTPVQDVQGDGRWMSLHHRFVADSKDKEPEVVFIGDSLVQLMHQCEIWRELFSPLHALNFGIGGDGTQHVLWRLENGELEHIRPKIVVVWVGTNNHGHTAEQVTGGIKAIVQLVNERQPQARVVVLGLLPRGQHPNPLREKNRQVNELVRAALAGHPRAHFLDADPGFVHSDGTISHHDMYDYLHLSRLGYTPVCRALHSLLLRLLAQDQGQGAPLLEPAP
PAFAH1B2 inh = PAFAH1B2 enzyme inhibitors, primary screen, biochemical, fluorescence polarization, human. Platelet-activating factor acetylhydrolase IB subunit alpha2 (Homo sapiens), P68402. recombinant PAFAH1B2, FP-rhodamine activity probe. inhibition, % at 3.39 µM. actives 1.2% (n = 340,000);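 active = inhibition above the mean of all tested compounds plus 3 SD, cut at about 24% in these data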
Target sequence (P68402 whole entry, looked up): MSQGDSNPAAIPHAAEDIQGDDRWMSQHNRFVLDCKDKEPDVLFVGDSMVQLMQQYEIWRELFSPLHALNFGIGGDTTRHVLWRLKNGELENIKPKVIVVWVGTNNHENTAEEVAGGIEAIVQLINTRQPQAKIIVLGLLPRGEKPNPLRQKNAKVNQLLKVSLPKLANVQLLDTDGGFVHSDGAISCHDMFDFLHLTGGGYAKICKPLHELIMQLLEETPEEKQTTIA
pPAFAH FP inh = pPAFAH enzyme inhibitors, primary screen, biochemical, fluorescence polarization, human. recombinant pPAFAH, FP-rhodamine probe fluorescence polarization. actives 1.5% (n = 330,000). AID 463082, 2010. inhibition, % at 3.39 µM;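 active = inhibition above the mean inhibition across the screen plus 3 SD, cut at about 25% in these data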;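 note: inhibitors block binding of the rhodamine activity-based probe so polarization drops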
PAFAH2 inh = PAFAH2 enzyme inhibitors, primary screen, biochemical, fluorescence polarization, human | Platelet-activating factor acetylhydrolase 2, cytoplasmic (Homo sapiens), Q99487 | AID 492956, 2010 | actives 0.99% (n = 340,000) | recombinant PAFAH2, FP-rhodamine activity probe | inhibition, % at 3.39 µM;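 active = inhibition above the mean over all tested compounds plus 3 SD, cut at about 30% in these data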;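 note: inhibitors block probe labeling of enzyme so polarization drops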
TCR CD3 inh = inhibitors of human TCR-CD3 interaction, primary screen, biochemical, fluorescence, TAMRA-labeled TCR probe; T-cell receptor (TCR); inhibition, % at 9.4 µM; actives 0.37% (n = 360,000); AID 651800, 2012; in the data active = inhibition above about 19%;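 note: recombinant mutant TCR 2C K166C tagged with TAMRA read by polarization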
PAFAH2 confirm = PAFAH2 enzyme inhibitors, confirmation, biochemical, fluorescence polarization, human; shares compounds with PAFAH2 inh; recombinant PAFAH2, FP-rhodamine activity probe; inhibition, % at 3.39 µM; actives 65% (n = 2,300);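 active = mean inhibition over three repeats above a set limit taken from the earlier primary screen, cut at about 30% in these data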;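 note: inhibitor blocks binding of rhodamine activity probe so polarization falls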
A number is an active result; 0 = inactive; - = not tested or not shown.

SMILES | PAFAH1B3 FP inh | PAFAH1B2 inh | pPAFAH FP inh | PAFAH2 inh | TCR CD3 inh | PAFAH2 confirm
c1ccc(CSc2nnc(-c3ccco3)n2Cc2ccco2)cc1 | 0 | 0 | 0 | 0 | 0 | -
CCOC(=O)c1ccc(NC(=O)C2(c3ccccc3)CCCC2)cc1 | 0 | 0 | 0 | 0 | 0 | -
COc1ccc(C(=O)OCC(=O)NCC2CCCCC2)c(OC)c1 | 0 | 0 | - | 66 | 0 | 57
O=C(CSc1cccc[n+]1[O-])C12CC3CC(CC(C3)C1)C2 | 0 | 0 | 0 | 48.1 | 0 | 45.7
COc1ccccc1-n1c(C)c2c(OC)cccc(=O)c2c1C | 0 | 0 | 0 | 39.0 | 0 | 54.8
COC(=O)C(C)NC(=O)C12CC3CC(CC(C3)C1)C2 (stereo unspecified) | 0 | 0 | 0 | 0 | 0 | -
COc1ccc(C(=O)OCC(=O)NCC2CCCCC2)cc1F | 0 | 0 | - | 85 | 0 | 72
O=C(N[C@@H](Cc1cccnc1)C(=O)N1CCC[C@H]1C(=O)NC1CCCC1)c1ccc(Cl)c(Cl)c1 | - | - | - | - | 0 | -
COC(=O)CCC(=O)OC1(C)C(=O)C2=CN(C(CO)CO)C(c3ccc(OC)cc3)=CC2=C(Br)C1=O (stereo unspecified) | - | - | 0 | - | 0 | -
CCOC(=O)C(c1nc2ccccc2[nH]1)n1c(-c2ccccn2)nc2ccccc21 (stereo unspecified) | - | - | - | - | 0 | -
CCCOc1ccccc1/C=C(\C#N)C(=O)Nc1cccc(C)n1 | 0 | 0 | 0 | 57.6 | 0 | 51.9
CN(Cc1c(F)cccc1Cl)C(=O)CNC(=O)c1cccs1 | 0 | 0 | 0 | 0 | 0 | -
COc1cc(/C=C/C(=O)OCC(=O)NCc2ccccc2OC)ccc1O | 0 | 0 | 0 | 50 | 0 | 49
CCCc1c(Cc2cccc(F)c2)ncn1CCc1ccccc1OC | - | - | - | - | 0 | -
COc1ccc(O)c(C(=O)c2cnn(C(=O)c3cc(C)oc3C)c2)c1 | 0 | 0 | 0 | 41.0 | 0 | 0
COc1ccc(S(=O)(=O)N2CCOCC2)cc1NC(=O)CN1CCCc2ccccc21 | 0 | 0 | 0 | 66 | 0 | 56
O=C(COC(=O)c1cccs1)Nc1ccc(F)c(F)c1 | 0 | 0 | 0 | 78.9 | 0 | 80.8
O=C(COC(=O)c1cccs1)NCCCc1ccccc1 | 0 | 0 | 0 | 47.0 | 0 | 0
O=C(CN1CCCC1)NCC1(c2ccccc2)CCOCC1 | 0 | 0 | 0 | 0 | 0 | -
COc1cc(N2C[C@@]3(O)CC[C@@H](O)[C@@H](OC)[C@@H]3[C@@](C)(O)[C@@H]2CC=C(C)C)cc(OC)c1OC | - | - | - | - | 0 | -
O=C1CCCCCCC(=O)[C@H](O)C[C@H](c2ccccc2)O1 | - | - | - | - | 0 | -
CC(=O)c1cccc(NC(=S)NC(=O)c2ccccc2Cl)c1 | 0 | 0 | 0 | 0 | 0 | -
O=C(COC(=O)c1cccs1)Nc1ccccc1 | 0 | 0 | 0 | 76.7 | 0 | 77.5
O=C(CCNS(=O)(=O)c1ccccc1)NNC(=O)COc1ccccc1F | 0 | 0 | 0 | 0 | 0 | -
CSc1oc(-c2ccco2)nc1S(=O)(=O)c1ccc(Br)cc1 | 0 | 0 | 0 | 0 | 0 | -
SMILES | PAFAH1B3 FP inh | PAFAH1B2 inh | pPAFAH FP inh | PAFAH2 inh | TCR CD3 inh | PAFAH2 confirm
Cc1ccc(SCc2[nH]nc3c2C2(C(=O)Nc4ccc([N+](=O)[O-])cc42)C(C#N)=C(N)O3)cc1 (stereo unspecified) | 0 | 0 | 0 | 0 | 0 | -
O=C(COC(=O)c1cccc(S(=O)(=O)N2CCOCC2)c1)Nc1ncc(Cl)cc1Cl | 0 | 0 | 0 | 35.2 | 0 | 0
CC(C)COc1ccc(C(=O)OCC(=O)NCc2cccs2)cc1 | 0 | 0 | 0 | 40.6 | 0 | 36.8
CC1CCN(c2ccc3c(c2)S(=O)(=O)c2cccc(C(=O)NC[C@@H]4CCCO4)c2C3=O)CC1 | 0 | 0 | 0 | 0 | 0 | -
CC1(C(=O)OCC(=O)Nc2ccccc2)CC1(Cl)Cl (stereo unspecified) | 0 | 0 | 0 | 56.2 | 0 | 50.9
CC(C)CN(C(=O)COC(=O)CNC(=O)c1sc2ccccc2c1Cl)C1CCS(=O)(=O)C1 (stereo unspecified) | 0 | 0 | 0 | 0 | 0 | -
CCOC(=O)c1c(CC(C)C)csc1/N=C/C1C(=O)CCCC1=O | 0 | 0 | 0 | 33 | 0 | 0
COc1ccc(CNS(=O)(=O)CCNC(=O)c2ccc3c(c2)OCO3)cc1 | 0 | 0 | 0 | 0 | 0 | -
O=C(COC(=O)c1ccc(Cl)cc1)NCC1CCCCC1 | 0 | 0 | 0 | 59 | 0 | 60
COc1ccc(C(=O)Nc2cc(Cl)ccc2OC(=O)c2ccc(OC)cc2)cc1 | 0 | 0 | 0 | 45.0 | - | 35.3
CCNC(=O)N(C)c1c(CC)nc2ccc(C(=O)N3CCN(C(C)=O)CC3)cn12 | - | - | - | - | 0 | -
COc1cc(/C=C/C(=O)OCC(=O)N(C)Cc2ccccc2)ccc1O | 0 | 0 | 0 | 33 | 0 | 0
Cc1ccc(NC(=O)COC(=O)Cc2c[nH]c3ccccc23)cc1F | 0 | 0 | - | 0 | 0 | -
COc1cccc(CN(C)C(=O)c2ccc(S(=O)(=O)Nc3ccccc3C)cc2)c1OC | - | - | - | - | 0 | -
O=C(NCc1ccccc1Cl)c1ccc2sc([C@@H]3O[C@H](CO)[C@H](O)[C@H](O)[C@H]3O)nc2c1 | - | - | - | - | 0 | -
O=C(NNC(=O)c1cc(S(=O)(=O)N2CCOCC2)ccc1Cl)c1ccc(F)cc1 | - | - | - | - | 0 | -
COC(=O)[C@]1(C)N[C@H](CN(C)C(=O)c2ccc(C)cc2)[C@@H]2C(=O)N(Cc3ccccc3)C(=O)[C@@H]21 | 0 | 0 | 0 | 0 | 0 | -
CN1OC[C@@H]2CN(Cc3ccc4c(c3)OCO4)[C@H](c3ccc(-n4ccnc4)cc3)C[C@@H]21 | - | - | - | - | 0 | -
CC1(C(=O)NCc2ccccn2)CCN1C(=O)Cc1ccc(Cl)cc1Cl (stereo unspecified) | - | - | - | - | 0 | -
CCOc1cc(CNc2ccc(N3CCCC3)cc2)cc(Cl)c1OC | 0 | 0 | 0 | 0 | 0 | -
CCCc1nc2ccc(NC(C)=O)cc2c(=O)n1Cc1ccccc1Cl | 0 | 0 | 0 | 0 | 0 | -
CC(=O)Nc1ccc(C(=O)OCC(=O)NCc2cccs2)cc1 | 0 | 0 | 0 | 71.8 | 0 | 38.2
O=C(CS(=O)(=O)Cc1ccccc1)Nc1ccc(Cl)cn1 | 0 | 0 | 0 | 61.1 | 0 | 40.0
Cc1ccc(S(=O)(=O)N2CCC(C(=O)Nc3ccc(S(=O)(=O)N4CCCC4)cc3)CC2)cc1 | 0 | 0 | 0 | 0 | 0 | -
COc1cc(/C=C/C(=O)OCC(=O)NCCC2=CCCCC2)ccc1O | 0 | 0 | 0 | 57 | 0 | 63
CN(Cc1nccs1)C(=O)C1CCC(=O)N(CCCc2ccccc2)C1 (stereo unspecified) | 0 | 0 | - | 30.8 | 0 | 0
O=C(COC(=O)c1ccc2ncsc2c1)NCc1ccccc1Cl | 0 | 0 | 0 | 83.5 | 0 | 67.4
COc1cc(/C=C/C(=O)OCC(=O)NCc2ccc(F)cc2)ccc1O | 0 | 0 | 0 | 69 | 0 | 56
CCCCC(=O)NC(c1ccc(Cl)cc1Cl)c1ccc2cccnc2c1O (stereo unspecified) | 0 | 0 | - | 0 | 0 | -
CC1=C(C)CC(C(=O)Nc2nccs2)C(C(=O)O)C1 (stereo unspecified) | 0 | 0 | 0 | 0 | 0 | -
